# Shown are actives, neighbours in structure and some others; about 3.6% of the full set was active somewhere.
# TWEAK Fn14 block: inhibitors of TWEAK-Fn14 signaling, primary screen, luciferase reporter cells, uHTS | TWEAK-stimulated Fn14 reporter cells, luciferase luminescence, 8 h | inhibition, % at 10 µM | hit rate 2% among 360,000 | AID 1159606, 2016; in the data active means inhibition above about 50%
# TROY NFkB inh: inhibitors of TROY-driven NF-kB signaling, primary screen, Q293 LMP1-TROYcd cells, NF-kB luciferase, uHTS | AID 1347056, 2019 | hit rate 0.98% among 360,000 | inhibition, % at 10 µM | Q293 LMP1-TROYcd NF-kB luciferase reporter, 4 h;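 active means compounds whose plate-normalised and pattern-corrected inhibition of the luciferase reporter signal at the single screening dose is 50% or more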
# HSF-1 act: HSF-1 activators, primary screen, NIH3T3-HGL cells, MG132 stress, luminescence, single point; NIH3T3-HGL HSF-1 luciferase reporter, 8 h; 100% = twice DMSO control signal; activation, % at 9 µM; hit rate 1.7% among 300,000;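 active means mean replicate activation of at least 50% with a set share of replicates each reaching 50%; inconclusive means only one of those two conditions met; inactive means mean below 50% and too few replicates reaching it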;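 further: 0% = median of the neutral control wells and 100% = twice that signal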
# HSF1 inhib: HSF1 inhibitors in luciferase reporter cells, primary screen, cell-based, NIH3T3, luminescence; NIH3T3-HGL HSE-luciferase, MG132-induced, luminescence 8 h; active compounds read low; activity change, negative = inhibition, % at 7.5 µM (by protocol); hit rate 0.77% among 300,000; AID 2098, 2009;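 active means more than half of replicate wells show activity change below -50%, luminescence cut by over half; inconclusive means some wells, but at most half, below -50%; inactive means no replicate well below -50%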;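 further: luciferase reports HSF-1 transcriptional activity via heat shock element; 0% = median of DMSO wells and -100% = zero luminescence signal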
# EBV LMP1 NFkB: EBV LMP1-driven NF-kappaB luciferase reporter inhibitors, primary screen, cell-based, luminescence, single point; hit rate 0.69% among 350,000; inhibition, % at 12.5 µM; LMP1-induced NF-kappaB luciferase reporter cells; AID 504558, 2011; in the data active means inhibition above about 41%; inconclusive means no clear call, values can overlap the other calls;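 further: 0% = neutral control wells and 100% = reference inhibitor control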
# LGR2 antag: inhibitors of bursicon-induced LGR2 CRE-luciferase signal, primary screen, cell-based, HEK293, CRE-luciferase reporter, bursicon stimulation | Drosophila bursicon receptor LGR2 (rickets) | hit rate 0.35% among 380,000 | AID 720647, 2013 | inhibition, % at 9.99 µM | bursicon-stimulated, 4 h;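 active means drop in luminescence signal, shown as inhibition above about 50% in the replicate tests, limit read from the data, passing the limit was not always enough; inconclusive means probably only some replicates passing the limit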;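 further: agonist challenge used bursicon conditioned medium at about half maximal strength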
# The depositor's hits bear a star; ? = inconclusive; · = no result given.
SMILES,TWEAK Fn14 block,TROY NFkB inh,HSF-1 act,HSF1 inhib,EBV LMP1 NFkB,LGR2 antag
CCCC(=O)Nc1ccc2c(c1)OC[C@H](C)N(Cc1ccncc1)C[C@H](C)[C@H](OC)CN(C)C2=O,·,·,·,·,·,4.3
NC(=O)c1cc2c3ccccc3ccn2c1-c1ccccc1,52.5*,47.4,24.1,35.9,9.1,-52.0
C[C@@H](NC(=O)C[C@@H]1CC[C@@H](NC(=O)C2CC2)[C@H](CO)O1)c1ccccc1,·,·,·,·,·,-10.9
O=C(O)CSc1cc(NS(=O)(=O)c2ccc(Br)cc2)c2ccccc2c1O,97.9*,-14.7,114.0*,59.4,1.6,1.3
Oc1cc(NCc2ccc(F)cc2)cc2cccnc12,-2.5,-12.1,·,·,12.0,-4.1
C[C@H](CO)N1C[C@H](C)[C@@H](CN(C)C(=O)C2CC2)Oc2cc(-c3ccc(F)cc3)ccc2S1(=O)=O,·,·,·,·,·,-1.2
CCN=c1scc(C)n1/N=C/c1cc(Br)c(O)c(Br)c1,9.5,53.2*,-12.6,-0.5,7.2,21.2
C=CCN(c1ccccc1)S(=O)(=O)c1cccc(C(=O)Nc2ccncc2)c1,32.2,41.8,12.9,0.3,11.8,11.0
CCOC(=O)CSc1nc2cc3c(cc2cc1C#N)OCCO3,25.7,57.3*,-33.2,-32.6,-68.8,-52.1
O=C(NC1CCCCC1)C(c1ccncc1)N(Cc1ccccc1)C(=O)c1ccc(-c2ccccc2)[nH]1 (stereo unspecified),2.3,-9.4,55.5*,35.1,-0.7,·
O=C1CSC(=S)N1c1cccc(O)c1,76.2*,30.9,17.7,4.5,6.6,16.4
COc1ccc(NC(=O)N(C)C[C@@H]2Oc3ccc(NS(C)(=O)=O)cc3CC(=O)N([C@H](C)CO)C[C@@H]2C)cc1,·,·,·,·,·,-1.9
CC(C)(O)C#Cc1ccc(C(=O)Nc2ccc3c(c2)OCO3)s1,-37.0,-64.7,60.3*,41.4,-40.4,-68.7
COc1ccc(NS(=O)(=O)c2cc(NC(=O)Cc3cccs3)ccc2C)cc1,94.2*,82.0*,25.6,-0.6,-5.2,·
CO[C@@H]1CN(C)C(=O)c2cc(NC(=O)C3CC3)ccc2OC[C@H](C)N(C(=O)c2cnccn2)C[C@@H]1C,·,·,·,·,·,21.4
COc1ccc(-c2cc(C(=O)Nc3cc(C)ccc3O)no2)cc1,-24.0,-32.1,67.5*,23.3,-11.9,-39.2
Cc1cc(NN=Cc2ccccn2)nc2c(C)cccc12,·,·,·,·,·,-14.7
Cc1ccc(O)c(C2=NCCNC(C(F)(F)F)=C2)c1,0.4,-3.2,-8.7,-4.2,-3.1,·
CCC(C)(C)NC(=O)C(c1ccc(C)cc1)N(Cc1cccs1)C(=O)c1ccc2c(c1)OCCO2 (stereo unspecified),88.2*,54.5*,55.2*,22.5,-0.4,·
O=C(Nc1ccc2c(c1)[C@H]1C[C@H](CC(=O)N3CCOCC3)O[C@H](CO)[C@H]1O2)C1CCC1,·,·,·,·,·,-8.6
COc1cccc(C(=O)n2c(SC)nc3cc4c(cc32)OCCO4)c1,1.8,-28.3,0.1,13.0,4.4,-18.5
ClC(Cl)c1nnc(-c2ccccc2)c(-c2c[nH]c3ccccc23)n1,8.7,-30.2,56.9*,20.0,-49.5,27.3
O=C(c1ccco1)N1N=C(c2ccc(Cl)cc2)CC1c1ccco1 (stereo unspecified),4.7,36.1,2.9,4.4,9.9,-0.4
O=C(Nc1nc(-c2ccccn2)cs1)c1ccc(Cl)s1,-31.0,-59.2,223.2*,228.3,72.9*,-8.6
Cc1c(Cl)c([N+](=O)[O-])nn1CC(=O)NC(C)c1ccccc1 (stereo unspecified),4.7,12.4,4.1,-2.9,-8.9,-8.7
SMILES,TWEAK Fn14 block,TROY NFkB inh,HSF-1 act,HSF1 inhib,EBV LMP1 NFkB,LGR2 antag
COc1cc(NC(=O)c2cc3ccccc3cc2O)c(OC)cc1Cl,67.4*,45.5,5.4,-5.1,9.3,34.8
C[C@@H]1CCCCO[C@H](CN(C)C(=O)C2CCCCC2)[C@H](C)CN([C@H](C)CO)C(=O)c2cc(NS(=O)(=O)c3cccs3)ccc2O1,·,·,·,·,·,-16.3
O=C(Nc1nccs1)[C@H]1[C@H](CO)[C@H]2Cn3c(cccc3=O)[C@@H]1N2C(=O)C1CCCCC1,·,·,·,·,·,11.6
CCOc1ccc(/C=C/C(=O)c2ccccc2)cc1OC,15.0,-57.4,62.9*,32.3,-5.9,-71.8
O=C(Cc1cccnc1)N[C@H]1CC[C@@H](CCNS(=O)(=O)c2ccccc2Cl)O[C@H]1CO,·,·,·,·,·,-1.2
C[C@@H]1CCCCO[C@H](CN(C)S(=O)(=O)c2ccc(F)cc2)[C@@H](C)CN([C@@H](C)CO)C(=O)c2cc(NC(=O)c3ccccc3)ccc2O1,·,·,·,·,·,-2.3
CCOC(=O)Cc1csc2nc(-c3ccccc3)nn12,-4.2,-5.4,3.7,-0.6,-5.1,-5.5
COc1ccc(Cl)c2c1[nH]c1nc(SCc3cccnc3)nnc12,-16.4,8.2,9.1,-0.1,-2.2,9.3
c1coc(CNc2nc3ccccc3s2)c1,-4.0,-34.1,79.8*,30.1,-14.9,-81.5
O=C(NCCc1ccncc1)[C@H]1[C@H](CO)[C@H]2Cn3c(ccc(C4=CCCCC4)c3=O)[C@@H]1N2CC1CC1,·,·,·,·,·,-5.7
COc1ccc(Cn2c(O)c(C=Nc3ccc(OC)cc3)c3ccccc3c2=O)cc1,12.4,13.2,4.2,-0.2,7.4,23.7
O=C1/C(=C/c2cccnc2)SC(=S)N1C1CCS(=O)(=O)C1 (stereo unspecified),65.1*,17.0,7.8,-2.1,6.9,?
COc1ccc2c(COC(=O)c3n[nH]c4ccccc34)cc(=O)oc2c1,-15.4,-11.2,63.2*,48.8,-30.3,-11.2
COc1ccccc1NC(=O)N1CCCCN2[C@@H](CO)[C@H](c3ccc(-c4cccc(F)c4)cc3)[C@@H]2C1,·,·,·,·,·,75.7*
COc1ccc(Cl)c(Cn2c(NCc3ccco3)nc3c2c(=O)n(C)c(=O)n3C)c1,16.4,15.2,·,·,56.0*,23.0
CC(/C=N/NC(=O)c1cc(-c2ccc(C)o2)[nH]n1)=C\c1ccccc1,20.7,1.8,14.6,-6.8,-8.6,-5.3
COc1ccc(NC(=O)c2ccc(Cl)c(S(=O)(=O)N3CCc4ccccc4C3)c2)cn1,85.6*,53.2*,-18.0,-8.8,5.0,34.6
CCN(CC)c1ccc(CNc2nc3ccccc3n2CCN2CCOCC2)cc1,-8.0,6.5,-71.9,-59.8*,1.1,3.5
O=C(C[C@@H]1CC[C@H]2[C@@H](COC[C@@H](O)CN2Cc2ccccc2F)O1)N1CCc2ccccc2C1,·,·,·,·,·,6.9
C[C@@H]1CN([C@@H](C)CO)S(=O)(=O)c2ccc(-c3ccccc3)cc2O[C@H]1CN(C)C(=O)Cc1ccccc1,·,·,·,·,·,9.3
O=C(NC1Cc2ccccc2C1)[C@H]1[C@H](CO)[C@H]2Cn3c(ccc(C4=CCCCC4)c3=O)[C@@H]1N2,·,·,·,·,·,-6.5
O=C(COC(=O)c1ccccc1Br)NCC1CCCCC1,-35.3,-66.7,·,·,·,-81.7

# Assay outcomes (PubChem BioAssay)
